# Reference: the supplement of paper PMC7765376
# Where a name gives a salt, the structure may show the parent alone. Whole data set: some 1,500 compounds, median “Excess HSA synergy score (sum over dose matrix of excess over highest single agent)” near 43, cut for the lowest 2% near -900. The entries come from a sample that favours the lowest values as a whole.
# Tested on: PEO-1
# Assay: Excess HSA synergy score (sum over dose matrix of excess over highest single agent) (score (summed % response)); higher = less synergy / more antagonism (negative = synergy)
# Conditions: 72 h, read-out: viability/apoptosis luminescence (CellTiter-Glo or Caspase3-Glo / not stated per table)
# [1] = matrix design: 6x6, 5-fold dilutions (primary screen)
# [2] = matrix design: 10x10, 9-step dilutions (confirmatory)
Structure (SMILES),Excess HSA synergy score [1],Excess HSA synergy score [2]
O=C(Nc1ccccc1Br)N[C@@H]1CCN(c2ccc(C(F)(F)F)cn2)C1 + CC[C@H](NC(=O)[C@H](C)NC)C(=O)N1C[C@@H](O)C[C@H]1Cc1c(-c2[nH]c3cc(F)ccc3c2C[C@@H]2C[C@H](O)CN2C(=O)[C@H](CC)NC(=O)[C@H](C)NC)[nH]c2cc(F)ccc12 [Birinapant],-16.5,
NS(=O)(=O)OC[C@@H]1C[C@@H](n2ccc3c(N[C@H]4CCc5ccccc54)ncnc32)C[C@@H]1O + CC[C@H](NC(=O)[C@H](C)NC)C(=O)N1C[C@@H](O)C[C@H]1Cc1c(-c2[nH]c3cc(F)ccc3c2C[C@@H]2C[C@H](O)CN2C(=O)[C@H](CC)NC(=O)[C@H](C)NC)[nH]c2cc(F)ccc12 [Birinapant],-120,-1280
CN1C(=O)C(Cc2c[nH]c3ccccc23)NC1=S (stereo not drawn) [Necrostatin-1] + CC[C@H](NC(=O)[C@H](C)NC)C(=O)N1C[C@@H](O)C[C@H]1Cc1c(-c2[nH]c3cc(F)ccc3c2C[C@@H]2C[C@H](O)CN2C(=O)[C@H](CC)NC(=O)[C@H](C)NC)[nH]c2cc(F)ccc12 [Birinapant],340,
N#CC1(c2cccc(C(=O)Nc3cc(Oc4ccc5nc(NC(=O)C6CC6)sc5n4)ccc3F)c2Cl)CC1 [Takeda-6d] + CC[C@H](NC(=O)[C@H](C)NC)C(=O)N1C[C@@H](O)C[C@H]1Cc1c(-c2[nH]c3cc(F)ccc3c2C[C@@H]2C[C@H](O)CN2C(=O)[C@H](CC)NC(=O)[C@H](C)NC)[nH]c2cc(F)ccc12 [Birinapant],135,
Cc1cc(Nc2cc(CN3CCOCC3)c3nc(C)c(Cc4ccc(Cl)cc4F)n3n2)n[nH]1 [Gandotinib] + CC[C@H](NC(=O)[C@H](C)NC)C(=O)N1C[C@@H](O)C[C@H]1Cc1c(-c2[nH]c3cc(F)ccc3c2C[C@@H]2C[C@H](O)CN2C(=O)[C@H](CC)NC(=O)[C@H](C)NC)[nH]c2cc(F)ccc12 [Birinapant],66.5,
NC(=O)c1c(OCc2c(F)cc(Br)cc2F)nsc1NC(=O)NCCCCN1CCCC1 + CC[C@H](NC(=O)[C@H](C)NC)C(=O)N1C[C@@H](O)C[C@H]1Cc1c(-c2[nH]c3cc(F)ccc3c2C[C@@H]2C[C@H](O)CN2C(=O)[C@H](CC)NC(=O)[C@H](C)NC)[nH]c2cc(F)ccc12 [Birinapant],11,
COCC[n+]1c2c(n(Cc3cnccn3)c1C)C(=O)c1ccccc1C2=O [Sepantronium bromide] + CC[C@H](NC(=O)[C@H](C)NC)C(=O)N1C[C@@H](O)C[C@H]1Cc1c(-c2[nH]c3cc(F)ccc3c2C[C@@H]2C[C@H](O)CN2C(=O)[C@H](CC)NC(=O)[C@H](C)NC)[nH]c2cc(F)ccc12 [Birinapant],55.3,281
O=C(Nc1nc2cccc(-c3ccc(CN4CCS(=O)(=O)CC4)cc3)n2n1)C1CC1 [Filgotinib] + CC[C@H](NC(=O)[C@H](C)NC)C(=O)N1C[C@@H](O)C[C@H]1Cc1c(-c2[nH]c3cc(F)ccc3c2C[C@@H]2C[C@H](O)CN2C(=O)[C@H](CC)NC(=O)[C@H](C)NC)[nH]c2cc(F)ccc12 [Birinapant],94.7,
Clc1ccc(-c2nc3sccn3c2/C=N/OCc2ccc(Cl)c(Cl)c2)cc1 + CC[C@H](NC(=O)[C@H](C)NC)C(=O)N1C[C@@H](O)C[C@H]1Cc1c(-c2[nH]c3cc(F)ccc3c2C[C@@H]2C[C@H](O)CN2C(=O)[C@H](CC)NC(=O)[C@H](C)NC)[nH]c2cc(F)ccc12 [Birinapant],56.2,
C[C@H](NC(=O)C(=O)Nc1ccccc1C(C)(C)C)C(=O)N[C@@H](CC(=O)O)C(=O)COc1c(F)c(F)cc(F)c1F [Emricasan] + CC[C@H](NC(=O)[C@H](C)NC)C(=O)N1C[C@@H](O)C[C@H]1Cc1c(-c2[nH]c3cc(F)ccc3c2C[C@@H]2C[C@H](O)CN2C(=O)[C@H](CC)NC(=O)[C@H](C)NC)[nH]c2cc(F)ccc12 [Birinapant],,-606
N[C@@H](CSC(c1ccccc1)(c1ccccc1)c1ccccc1)C(=O)O [S-Trityl-L-cysteine] + CC[C@H](NC(=O)[C@H](C)NC)C(=O)N1C[C@@H](O)C[C@H]1Cc1c(-c2[nH]c3cc(F)ccc3c2C[C@@H]2C[C@H](O)CN2C(=O)[C@H](CC)NC(=O)[C@H](C)NC)[nH]c2cc(F)ccc12 [Birinapant],-23.2,
COc1ccc(-c2c(-c3ccc(O)cc3O)n[nH]c2C)cc1 + CC[C@H](NC(=O)[C@H](C)NC)C(=O)N1C[C@@H](O)C[C@H]1Cc1c(-c2[nH]c3cc(F)ccc3c2C[C@@H]2C[C@H](O)CN2C(=O)[C@H](CC)NC(=O)[C@H](C)NC)[nH]c2cc(F)ccc12 [Birinapant],59.5,
COc1cc(C(C)=O)ccc1OCCCN1CCC(c2noc3cc(F)ccc23)CC1 [Iloperidone] + CC[C@H](NC(=O)[C@H](C)NC)C(=O)N1C[C@@H](O)C[C@H]1Cc1c(-c2[nH]c3cc(F)ccc3c2C[C@@H]2C[C@H](O)CN2C(=O)[C@H](CC)NC(=O)[C@H](C)NC)[nH]c2cc(F)ccc12 [Birinapant],75,
COc1cccc2c(NCc3ccccc3)nc(-n3c(N)nc4ccccc43)nc12 + CC[C@H](NC(=O)[C@H](C)NC)C(=O)N1C[C@@H](O)C[C@H]1Cc1c(-c2[nH]c3cc(F)ccc3c2C[C@@H]2C[C@H](O)CN2C(=O)[C@H](CC)NC(=O)[C@H](C)NC)[nH]c2cc(F)ccc12 [Birinapant],17,
COc1ccc2c(OCc3nnc4ccc(-c5ccccc5)nn34)ccnc2c1 + CC[C@H](NC(=O)[C@H](C)NC)C(=O)N1C[C@@H](O)C[C@H]1Cc1c(-c2[nH]c3cc(F)ccc3c2C[C@@H]2C[C@H](O)CN2C(=O)[C@H](CC)NC(=O)[C@H](C)NC)[nH]c2cc(F)ccc12 [Birinapant],-55.6,
CC(C)(O)CC[C@@H](O)[C@](C)(O)[C@H]1CC[C@@]2(O)C3=CC(=O)[C@@H]4C[C@@H](O)[C@@H](O)C[C@]4(C)[C@H]3CC[C@]12C [20-hydroxyecdysone] + CC[C@H](NC(=O)[C@H](C)NC)C(=O)N1C[C@@H](O)C[C@H]1Cc1c(-c2[nH]c3cc(F)ccc3c2C[C@@H]2C[C@H](O)CN2C(=O)[C@H](CC)NC(=O)[C@H](C)NC)[nH]c2cc(F)ccc12 [Birinapant],229,
CCC(=O)NCC[C@@H]1CCc2ccc3c(c21)CCO3 [Ramelteon] + CC[C@H](NC(=O)[C@H](C)NC)C(=O)N1C[C@@H](O)C[C@H]1Cc1c(-c2[nH]c3cc(F)ccc3c2C[C@@H]2C[C@H](O)CN2C(=O)[C@H](CC)NC(=O)[C@H](C)NC)[nH]c2cc(F)ccc12 [Birinapant],10.8,
COc1cccc2nc(-c3cccs3)nc(NN3C(=O)C=C(C)C3=O)c12 + CC[C@H](NC(=O)[C@H](C)NC)C(=O)N1C[C@@H](O)C[C@H]1Cc1c(-c2[nH]c3cc(F)ccc3c2C[C@@H]2C[C@H](O)CN2C(=O)[C@H](CC)NC(=O)[C@H](C)NC)[nH]c2cc(F)ccc12 [Birinapant],-105,-1130
O[C@@H](CNC[C@H](O)[C@H]1CCc2cc(F)ccc2O1)[C@@H]1CCc2cc(F)ccc2O1 (racemic) [rac Nebivolol hydrochloride] + CC[C@H](NC(=O)[C@H](C)NC)C(=O)N1C[C@@H](O)C[C@H]1Cc1c(-c2[nH]c3cc(F)ccc3c2C[C@@H]2C[C@H](O)CN2C(=O)[C@H](CC)NC(=O)[C@H](C)NC)[nH]c2cc(F)ccc12 [Birinapant],50.2,
CCCCCNC(=O)N1CCC(CN(Cc2ccc(Cl)cc2)Cc2ccc([N+](=O)[O-])s2)C1 (stereo not drawn) + CC[C@H](NC(=O)[C@H](C)NC)C(=O)N1C[C@@H](O)C[C@H]1Cc1c(-c2[nH]c3cc(F)ccc3c2C[C@@H]2C[C@H](O)CN2C(=O)[C@H](CC)NC(=O)[C@H](C)NC)[nH]c2cc(F)ccc12 [Birinapant],-0.0169,
C/C=C1\NC(=O)[C@H]2CSSCC/C=C/[C@H](CC(=O)N[C@H](C(C)C)C(=O)N2)OC(=O)[C@H](C(C)C)NC1=O [Romidepsin] + CC[C@H](NC(=O)[C@H](C)NC)C(=O)N1C[C@@H](O)C[C@H]1Cc1c(-c2[nH]c3cc(F)ccc3c2C[C@@H]2C[C@H](O)CN2C(=O)[C@H](CC)NC(=O)[C@H](C)NC)[nH]c2cc(F)ccc12 [Birinapant],-212,-1300
O=c1ccn(C2OC(CO)C(O)C2F)c(=O)[nH]1 (stereo not drawn) + CC[C@H](NC(=O)[C@H](C)NC)C(=O)N1C[C@@H](O)C[C@H]1Cc1c(-c2[nH]c3cc(F)ccc3c2C[C@@H]2C[C@H](O)CN2C(=O)[C@H](CC)NC(=O)[C@H](C)NC)[nH]c2cc(F)ccc12 [Birinapant],232,
CN1CCCN=C1/C=C/c1cccs1 [Pyrantel pamoate] + CC[C@H](NC(=O)[C@H](C)NC)C(=O)N1C[C@@H](O)C[C@H]1Cc1c(-c2[nH]c3cc(F)ccc3c2C[C@@H]2C[C@H](O)CN2C(=O)[C@H](CC)NC(=O)[C@H](C)NC)[nH]c2cc(F)ccc12 [Birinapant],18.2,
Cc1c(CN2CCN(S(C)(=O)=O)CC2)sc2c(N3CCOCC3)nc(-c3cnc(N)nc3)nc12 + CC[C@H](NC(=O)[C@H](C)NC)C(=O)N1C[C@@H](O)C[C@H]1Cc1c(-c2[nH]c3cc(F)ccc3c2C[C@@H]2C[C@H](O)CN2C(=O)[C@H](CC)NC(=O)[C@H](C)NC)[nH]c2cc(F)ccc12 [Birinapant],87.6,
